Among all 53,000 sequences or so, about 3,700 (7%) were called active.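 How the source made its calls: active means gene knockdowns whose robust z-score for IL-1 alpha signal is at least 2 or at most -2, so actives lie on both sides; inactive means the rest.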 Many of the other results were omitted from the sample, so actives are more common in it than they were.

The assay in a line: Components of the Cytosolic LPS Sensing Pathway: Gene Identification via Genome-wide siRNA Screen. The settings on record: RAW264.7 macrophages, IL-1a HTRF, actives lie on both sides, screened at 100 nM (by protocol), cells primed 5 h with Pam3CSK4 first. From the text: Non-canonical inflammasome activation by cytosolic LPS is a critical component of the host response to Gram-negative bacterial infection, however we lack a comprehensive understanding of the cellular processes that control this pathway. Here we describe a genome-wide siRNA screen to identify genes regulating the mouse macrophage IL-1 alpha response to cytosolic LPS.
RAW264.7 cells were maintained in complete DMEM media, comprising DMEM with 4.5 g/L glucose, 10% FBS (Gemini Bio-Products, West Sacramento, CA), 2 mM Glutamine (Lonza) and 20 mM HEPES (Lonza), hereafter complete DMEM.
The RNAi screen was conducted in 384-well format using the Ambion Silencer Mouse Genome siRNA Library (#4391425), which consists of three unique, nonoverlapping, nonpooled siRNAs for each of 17,000 gene targets. siRNA reagents ([…]) were stamped into 384-well white flat-bottom microplates (Corning, 3570) using a Velocity11 VPrep liquid handling system (Agilent) integrated into a BioCel robotic platform (Agilent) in columns 1-22, leaving columns 23-24 empty for negative (Ambion, Negative control #1) and positive (mouse Casp4) controls, respectively. The median value of each plate's negative control column was used to normalize sample wells, and the positive control was used to assess transfection efficiency and assay performance.
Lipofectamine RNAiMAX Transfection Reagent ([…]; Invitrogen) was added in […] serum-free, antibiotic-free media to plate wells using a Thermo Scientific Matrix WellMate and Microplate Stacker. Plates were incubated for 45 min at room temperature to allow for the sufficient formation of siRNA-lipid complexes. Cells were seeded at a density of 1x10^4 cells per well in 20 microL media containing 20% (vol/vol) FBS without antibiotics. The final concentration of siRNA in each well was 100 nM. Cells were cultured for 48h at 37 degrees C in 5% CO2 before addition of […] of TLR ligand Pam3CSK4 for 5 hours. The medium was then removed, replaced with […] growth media and cell were transfected with […] of LipidA and TransIT-TKO (Mirus) for 24 hour. At the end of the LipidA treatment, […] of supernatant was transferred to a 384 Greiner Bio-one non-binding low volume plate and […] of IL-1a HTRF reagent (Cisbio, 62MIL1APEH) was added and incubated at room temperature overnight. The plates were read on an EnVision plate reader (PerkinElmer). Cell viability was measured by adding 20ul Cell Titer Glo to the original plate and running a luminescence read on the EnVision. The quantified IL-1a signal for each siRNA gene-targeted well was divided by the median of the negative control wells and multiplied by 100 to achieve a negative control normalized value for each well/siRNA. This normalized value was then used to generate a robust z-score by first taking the log of each value and then by subtracting the median and dividing by the […].
(In general: Time-resolved FRET reads energy transfer from a long-lived donor to a nearby acceptor.)
For GCGUGAACGGAUAAAAAAUTT against Figla, the z-score is 1.09 (inactive). As for GGAAGAAGAAGGUGUAACCTT against Defb39, the z-score was 0.567 (inactive). Turning to GGUUAUAUAAGCAUCAAGGTT against Adamts18, the z-score was -0.621 (inactive). Consider GGCUAUACCUUUGACUAUGTT against Csnk1g1, for which the z-score is 0.0256 (inactive). To GGCAUUCCAGAGAAAGCGUTT against F3 belongs -1.33 (inactive); to GGCUCUAAGCUAAAUAAAGTT against Kbtbd4, -0.249 (inactive). Take GGACCAGCUGGACAAAAGATT against Zbtb18: the z-score is 0.131 (inactive). The value for GCAAAAUGGUUCCUUUGGATT against Sec24c was -0.396 (inactive); that for GGAGAUGGUUAUGUGGGAUTT against Tgoln2 was 0.879 (inactive). As to GCUGGUCAAGGGUCUAGAGTT against Saa3, the z-score was -2.05 (active). For the sequence “CCAGAAAACUCAGUUUGAATT against Magi3”, the z-score was 0.518 (inactive). Take GCGAGUUUAAUGUUUAUGCTT against Pdgfra: the z-score is -1.29 (inactive). Consider GCGAACGAGACACUUCAAUTT against Pla2g4a, for which the z-score was 1.51 (inactive).

Turning to GGUGGAGUUUAAACUUACATT against Atp4b, the z-score is 5.64 (active). For the sequence GCCUAAAGCUUUUCUACAATT against Mlph, the z-score is 0.161 (inactive). As to GGAUGAUAUGGCAUACUUUTT against Fam221a, the z-score is 0.803 (inactive).

As to GCAGCUCUAGGUGUUCAGUTT against Gjc3, the z-score is 0.955 (inactive). CGAACAUGUACAACAAAGATT against Cacna2d3: the z-score is -0.181 (inactive). Turning to GGCAAACAACUGAAUAAGGTT against Pbsn, the z-score was -0.611 (inactive). To GGAGCAGAGAAACUUCUCGTT against Gigyf1 belongs -2.09 (active); to CGCAUUACAUUAGCCAAAATT against Ttc28, 1.21 (inactive); to GCCCUCAGGUGGUUCUUAATT against Heatr3, 0.443 (inactive).

Take GCCCUUAGCUGCAUGAAUUTT against Laptm4b: the z-score is -0.661 (inactive).

For GGUAUAAGGAUUCUUUGAATT against Alg13, the z-score is -2.8 (active). To GGACCAUCCUACAUCGGUCTT against Fpgs belongs 1.02 (inactive). Regarding GGUCUGCUCAAUGCUAUCATT against Olfr918, the z-score was -1.47 (inactive). For GGAAAUACUCUCAUCAUCGTT against Olfr214, the z-score was -1.17 (inactive). On to GGAACUUGACAAAGUCUACTT against Panx1, for which the z-score was 1.2 (inactive).

CGUUACCAUGAGAGUUAAUTT against Pcdhb19: the z-score is 3.83 (active).

For CGGUAGAGUGCUUACGCAATT against Camk2g, the z-score was 0.869 (inactive).

On to GGUGCUCACGUUUUUCUUATT against B3galnt1, for which the z-score was 0.348 (inactive). With GGAGCAGCAGAAGAUCCUUTT against Olfr47, the z-score is 2.52 (active). With GGCUCUGACCAAGAAUGAUTT against Cpsf1, the z-score was 1.27 (inactive). Take GGCUGGUGUAAAAGACACGTT against Nat14: the z-score was 0.142 (inactive). Consider CCAUCUACCAUAAACUGUATT against Spata6, for which the z-score is 0.175 (inactive). As for CCUGCUAAACCUGGACCAUTT against Hic1, the z-score is 1.61 (inactive). To GGUCCUACUUGUUCAUUGATT against Il1rl1 belongs -0.802 (inactive); to GGAGCACUUAGAAAUGUCCTT against Olfr342, -0.174 (inactive); to GGCCAACCUACUUUUCUGGTT against Mgll, -1.18 (inactive). To GGCUCUAACUAUUAUGUGCTT against Psmc4 belongs -2.9 (active); to CCUAAUUGAAAUCAGCAGUTT against Hip1r, 1.14 (inactive); to CCCUGCUUGAAUCUCUUCGTT against Tyk2, -0.191 (inactive).

Take GGAUAAUUGGGAUGAUGACTT against Sem1: the z-score was -2.24 (active). In the case of GGAUUUCACAGUCAAAAUUTT against Insrr, the z-score is -0.825 (inactive). On to GGAGAAUCAUGUGAGCCUGTT against Tph1, for which the z-score is -0.0851 (inactive). Consider GCCCGGAAUAUAUAGCCCUTT against Hdac10, for which the z-score was -0.706 (inactive). The value for GGGAGGUGUCUUUACGUCUTT against Neto1 was -0.773 (inactive); that for GGAUCGGUGAGAUUGUAGCTT against Phyhd1 was -0.177 (inactive); that for GGACCUUUCAUCAACCCAUTT against Olfr676 was 2.13 (active).

As for GGAAAGGCUGUUUCCUACCTT against Atox1, the z-score is 1.05 (inactive). To GGCCUCAACUAAGAACCCUTT against Pcdh1 belongs -0.298 (inactive); to GGAAGUUUUGGCUUAGGCATT against Tmco5b, 1.58 (inactive). Regarding CCCACUCCUUCUAAAAGUUTT against Cyp3a13, the z-score was -0.909 (inactive). As for GGUGUGUUAAUUUCUAGAUTT against Frs2, the z-score was 0.945 (inactive). With GGUAAGAAGACAAACACUCTT against Ly6g6d, the z-score is 0.237 (inactive). Take GCCUAAUGCCAACUCACAATT against Samd7: the z-score is -1.49 (inactive). Turning to GCGACAUAACUGCAUUCAATT against Kcnh1, the z-score is 2.79 (active). As for GCACUUCAAUCCAGUGUCUTT against Pdgfd, the z-score was -1.27 (inactive). With GGAAUUUGAAACUUACGGCTT against Oc90, the z-score was 0.379 (inactive). With GCCAUUUUAGAGCAGAUCCTT against Rundc3a, the z-score is -2.33 (active). In the case of GGUUGUAACUUGUAAGGCATT against Rnf144b, the z-score is 0.123 (inactive). Turning to CCAAAUUGUCUCUUCUAACTT against Dnah1, the z-score is 0.0269 (inactive). As to GGACAAGUAUGAAUGUCUATT against Ptk2b, the z-score was 1.25 (inactive). Regarding CGUUGAACUAGCAGUGGACTT against Arel1, the z-score was 0.304 (inactive).

In the case of GGACGAAAUCUUGUCUGAUTT against Atg4b, the z-score is 2.59 (active). On to GGUACUCACAUCUCCAAAGTT against Zfp948, for which the z-score is -0.881 (inactive). As for GCGAAGAGUGAUUGAUCCATT against Myh1, the z-score was -0.773 (inactive). Take GGUCCUGUUGAGAAUUUAATT against Zdhhc15: the z-score was 0.464 (inactive). To GGCAGAAAGUAAAUCCGUGTT against Exoc3l4 belongs -1.22 (inactive); to CCCAUGUUUAUGUUGCUGATT against Olfr467, 0.251 (inactive); to CGACUUUGGAGAAUUUCAATT against Synrg, -0.573 (inactive). To “GGGAUUCGAAGGACAAUAGTT against Vmn1r211” belongs -2.07 (active); to GGAAAACUCAUCAUACCAGTT against Ugt3a1, 0.737 (inactive); to CCACUGGACAGGAACAAAGTT against Rims1, -1.2 (inactive). In the case of GGAUCACACUAGUAUUUUCTT against Sertad2, the z-score was -0.923 (inactive). On to GCAAAAGUAUUUUGUGUCCTT against Aamp, for which the z-score was 0.241 (inactive). On to GGUAUGAGCUGAUCAAGUATT against Slc27a2, for which the z-score was 1.67 (inactive). On to GGGCUAAGGCGAAAAGACUTT against Msx2, for which the z-score was 3.24 (active). In the case of GCAGUAAAAUGACAUUUGGTT against Dennd6b, the z-score was 0.694 (inactive).

CCUAAAUCCUUUUGAACCCTT against Anapc16: the z-score was 0.295 (inactive). To GCUGCCGUUUAAAUAUAUGTT against D10Wsu102e belongs 0.31 (inactive).

For GGUAGCAGACAGCUACCCUTT against Tnfsf15, the z-score is 0.405 (inactive). With GGACAACGUGCUCAUUAGUTT against Zfp709, the z-score is 0.0713 (inactive).

For GGCUGAAGCUCGACUGAAGTT against Abcf3, the z-score was 2.35 (active). Take CCUGAAAGAAAAGAAGGACTT against Ptms: the z-score is 0.107 (inactive). To GGUUAGCUUCUUAAAACCATT against Adcy10 belongs -0.605 (inactive); to CCAGAGAUUCCCACACGUCTT against Havcr1, -1.37 (inactive). The value for GGCACAUUGUGGUGUCUUGTT against Pycr1 was -3e-05 (inactive); that for CCCUAUUUGUCAGCGGUCUTT against Rbpms was -1.94 (inactive); that for GCAAACAUGUCAAGUCCGATT against Actl6b was 1.07 (inactive). As for GGUGCAAUCGUGUUGAGCUTT against Dap3, the z-score is 1.06 (inactive). Regarding GGUUUUAUGAGAAAGCAGATT against Ogfod1, the z-score is 0.0298 (inactive). As for GGCACUGGCAGGAAAUUACTT against Alg6, the z-score was -1.52 (inactive).

For “GGACUUCAACAAGACCAUCTT against Proser2”, the z-score is 1.55 (inactive). To GGUUGGUUUGGAGAAGGCATT against Krt35 belongs 2.91 (active); to GGCUCAAGCGAAAAGCAGATT against Serping1, -0.46 (inactive); to GGAACUUUUUAAGAUGCGUTT against Ranbp1, -0.36 (inactive).

As for CGACCAGAAGUGGUAUGUCTT against Adra2a, the z-score is -1.03 (inactive). Regarding GGACCUGCCCAAAUCUGAUTT against Fbxo40, the z-score is 0.307 (inactive). In the case of GCAACCUCUCCUCUCUAGATT against Olfr15, the z-score is -1.11 (inactive). To GCACUUUGUGCUAGAUGAATT against Ddx39a belongs -0.688 (inactive). For GGGAAAGUGUGUAAUAAAUTT against Egflam, the z-score was -0.774 (inactive). For GCUUUACCUGCUCAGAAGCTT against Olfr520, the z-score is -2.26 (active). Consider GCCAGUGGAUGUUCAGAAUTT against Ccdc73, for which the z-score was 0.019 (inactive). For GGAAGCCCACUACAACAAUTT against Krt19, the z-score was -0.236 (inactive). Regarding GGCCAUUUUGGAUCAUACATT against Actl6a, the z-score was -1.06 (inactive). GGUCCAGAUCCACCAGAUUTT against Banp: the z-score was 1.11 (inactive).

(Values after PubChem BioAssay AID1508600 (Functional Genomics Laboratory (NCATS/FGL), 2020).)
